The list is not random: actives were taken first. Their share in the collection is about 2.7%.
12-LOX inh = blocks human arachidonate 12S-lipoxygenase. P18054. Potency, µM (top dose mostly 108 µM), without a hit: at the top dose activity change, negative = inhibition, actives largely listed as inhibitors. AID 1671190. 580,000 compounds, 1.1% hits. purified 12hLO, xylenol orange hydroperoxide absorbance; note: % is set by controls: 0 for no effect and ±100 for the full control effect
Target sequence (P18054 whole entry, looked up): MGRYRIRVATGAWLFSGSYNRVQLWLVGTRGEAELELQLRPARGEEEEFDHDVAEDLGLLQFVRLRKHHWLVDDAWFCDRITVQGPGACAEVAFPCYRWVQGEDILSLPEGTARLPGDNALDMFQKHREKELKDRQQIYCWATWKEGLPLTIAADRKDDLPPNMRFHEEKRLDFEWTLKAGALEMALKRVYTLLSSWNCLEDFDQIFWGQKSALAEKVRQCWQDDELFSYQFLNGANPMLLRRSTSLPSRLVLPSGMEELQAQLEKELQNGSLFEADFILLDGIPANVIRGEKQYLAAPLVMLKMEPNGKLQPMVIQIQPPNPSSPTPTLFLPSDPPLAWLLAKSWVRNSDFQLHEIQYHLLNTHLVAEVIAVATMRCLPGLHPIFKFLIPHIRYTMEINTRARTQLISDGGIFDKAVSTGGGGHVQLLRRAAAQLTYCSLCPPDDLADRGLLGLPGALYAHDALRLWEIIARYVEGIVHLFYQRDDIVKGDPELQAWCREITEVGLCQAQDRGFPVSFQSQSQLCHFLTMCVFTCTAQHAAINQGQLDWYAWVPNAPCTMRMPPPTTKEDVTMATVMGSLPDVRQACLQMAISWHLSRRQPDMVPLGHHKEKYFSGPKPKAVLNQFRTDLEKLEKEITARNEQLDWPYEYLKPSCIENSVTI
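Purified human 12hLO at 150 nM in 25 mM Hepes, 0.01% Triton X-100, pH 7.0, preincubated 15 min at room temperature with compound. Reaction started with 40 uM arachidonic acid, 30 min at room temperature. Hydroperoxide measured by Fe-xylenol orange, 573/405 nm absorbance ratio.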
ATXN viability = cell viability loss in ATXN counter-screen | S2 cells (HEK-293 line with an ATXN2-luciferase reporter) viability, CellTiter-Fluor protease fluorescence, 24 h | Potency, µM (top dose mostly 56.7 µM), most hits filed as cytotoxic | 400,000 compounds, 0.49% hits | AID 651635; note: nearly all actives have a fitted effect of over 40% in size
HepG2 tox = HepG2 cytotoxicity, counter-screen for TGF-b inhibitors | HepG2 CAGA-GFP viability, ATP luminescence, 18 h | Potency, µM (titrated, usually from 46.1 µM), inactives show top-dose activity change, negative = cytotoxicity, actives largely listed as cytotoxic | 410,000 compounds, 0.76% hits | AID 588856
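CellTiter-Glo luminescence gave cytotoxicity after 18 hours at 37 degrees C. The cells were HepG2 CAGA-GFP in 1% FBS DMEM, stimulated with 500 pg/mL TGF-beta after compound addition. %Activity was normalised to no-cell wells (complete cell-killing) and DMSO (no toxicity), and curves were fitted and classified.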
TGFb SMAD3 inh = inhibitors of TGF-b signaling. HepG2 CAGA-GFP TGF-b/SMAD3 reporter, GFP fluorescence, 18 h; TGF-beta stimulated, 500 pg/mL final. Potency, µM (titrated, usually from 46.1 µM), without a hit: at the top dose activity, negative = inhibition, usual class: inhibitors. 410,000 compounds, 1.2% hits; note: % is set by controls: 0 for no effect and ±100 for the full control effect; nearly all actives have a fitted effect of over 65% in size
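HEPG2 CAGA-GFP cells (1000/well, DMEM with 1% FBS) were pre-incubated 2 h at 37 degrees C, given compound by pin tool, then stimulated with TGF-beta at 500 pg/mL final for 18 h before per-cell GFP fluorescence imaging.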
ATXN2 expr inh = reduces ATXN2 reporter expression in HEK-293 cells. HEK-293 ATXN2-luciferase reporter, luminescence, 24 h. Potency, µM (doses to about 57 µM), without a hit: at the top dose activity change, negative = inhibition, actives largely listed as inhibitors. 360,000 compounds, 0.72% hits. AID 1745845; note: % is set by controls: 0 for no effect and ±100 for the full control effect; nearly all actives have a fitted effect of over 55% in size
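ATXN2-luciferase reporter cells (luciferase flanked by upstream and downstream ATXN2 gene portions) were treated 24 h at 37 °C with compounds at up to 57 uM. SteadyGlo luminescence gave expression; GF-AFC fluorescence gave viability.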
Numbers without * were called inactive; [ ] = dose if it differs, or a comment. Calls come from the whole dose curve; as a rule, active = well fitted curve in the direction sought with a large enough effect; inconclusive = small, poorly fitted or top-dose-only effect, or another doubt; inactive = no such curve, though single readings can be large; an effect the other way counts as inactive or inconclusive. Potency is the fitted concentration of half-maximal effect.

How did Cc1ccc(Cc2c(-c3ccc(C)cc3)nc3ccc(Br)cn23)cc1 do in these assays?
12-LOX inh: 10µM*; ATXN viability: inconclusive; HepG2 tox: -23%; TGFb SMAD3 inh: -24%; ATXN2 expr inh: 14%

Results for O=C(NCCCN1CCOCC1)c1csc(Nc2ccccc2Cl)n1 ?
12-LOX inh: 9%

How did Cc1nc2c(-c3ccccc3)c(C)[nH]n2c(=O)c1Cc1ccc(C(C)C)cc1 do in these assays?
12-LOX inh: -10%; ATXN viability: inactive; HepG2 tox: -39%; TGFb SMAD3 inh: -9%; ATXN2 expr inh: inconclusive

Results for CC(C)(C)CC(C)(C)N=C1Nc2ccc(Cl)cc2NC12C[C@H]1CCC(=O)N3CC[C@@H](C2)[C@@H]13 (stereo not given in full) ?
HepG2 tox: 10µM*; TGFb SMAD3 inh: inconclusive

What do the screens show for `Cc1ccc(OCCOc2ccc(Br)cc2/C=C(/C#N)c2ccccc2)cc1`?
12-LOX inh: -5%

How did CCc1ccc(NC(=O)c2ccc3c(=O)n4c(nc3c2)CCCCC4)cc1 do in these assays?
12-LOX inh: 1%; ATXN viability: inconclusive; HepG2 tox: -26%; TGFb SMAD3 inh: -22%; ATXN2 expr inh: inconclusive

Results for N#CC1=C(N)OC2=C(C(=O)CC(c3ccccc3)C2)C1c1ccc(Br)cc1 (stereo not given) ?
12-LOX inh: 11µM*

How did O=C(NC1C2CC3CC(C2)CC1C3)c1cccc2c(Br)cccc12 (stereo not given) do in these assays?
12-LOX inh: 0%

How did CN(C)S(=O)(=O)c1cccc(-c2nn(-c3ccccc3)cc2/C=C2\SC(=S)NC2=O)c1 do in these assays?
12-LOX inh: inconclusive; ATXN viability: inactive; HepG2 tox: -8%; TGFb SMAD3 inh: 13µM*; ATXN2 expr inh: -4%

How did CCCn1c(Sc2ccc(C)cc2)nc2c1c(=O)[nH]c(=O)n2C do in these assays?
12-LOX inh: 22%

How did O=C1NC2(CCN(C(=O)Cc3ccccc3)CC2)Oc2ccccc21 do in these assays?
12-LOX inh: 16%[176 µM]

Results for O=C(NCCNC1CCCCC1)c1ccco1 ?
12-LOX inh: inconclusive; ATXN viability: inactive; HepG2 tox: 0%; TGFb SMAD3 inh: -19%; ATXN2 expr inh: -1%

How did Cn1c(NCCCO)nc2c1c(=O)n(Cc1ccc(Br)cc1)c(=O)n2C do in these assays?
12-LOX inh: -7%

Results for CSc1ccc(C(=O)C2CCCN(C(=O)c3ccc4c(c3)no[n+]4[O-])C2)cc1 (stereo not given) ?
12-LOX inh: -4%; ATXN viability: 14µM*; HepG2 tox: -18%; TGFb SMAD3 inh: inconclusive

What do the screens show for `CCN1CCN(C(=O)CS(=O)(=O)Cc2nc(-c3cccc(OC)c3)oc2C)CC1`?
12-LOX inh: -7%; ATXN viability: inactive; HepG2 tox: 8%; TGFb SMAD3 inh: 4%; ATXN2 expr inh: 4%

What do the screens show for `CCOc1cc(/C=C2\CCC/C(=C\c3cc(Cl)c(O)c(OCC)c3)C2=O)cc(Cl)c1O`?
12-LOX inh: inconclusive; ATXN viability: 16µM*; HepG2 tox: 7.9µM*; TGFb SMAD3 inh: 5µM*; ATXN2 expr inh: 8.9µM*

What do the screens show for `O=C(/C=C/c1ccc(Cl)cc1)c1cccnc1`?
12-LOX inh: inconclusive; ATXN viability: inconclusive; HepG2 tox: -32%; TGFb SMAD3 inh: inconclusive; ATXN2 expr inh: inconclusive

Results for CCn1cnnc1CC1CCN(C(=O)c2cc(-c3ccc(C)c(C)c3)nc3ccccc23)CC1 ?
12-LOX inh: 53%

How did c1ccc(-c2ccc(-c3nc(-c4ccccn4)no3)cc2)cc1 do in these assays?
12-LOX inh: 2%; ATXN viability: inactive; HepG2 tox: 7.1µM*; TGFb SMAD3 inh: -6%; ATXN2 expr inh: inconclusive

What do the screens show for `Clc1cccc(-n2nnnc2NCc2ccccc2Oc2ccccn2)c1Cl`?
12-LOX inh: 12µM*; ATXN2 expr inh: -9%

How did Cc1ccc(-c2cc(C(=O)N3CCOC(C)C3)n[nH]2)s1 (stereo not given) do in these assays?
12-LOX inh: 25%

How did Cc1ccc2c(=O)cc(C(=O)Nc3nnc(C(C)C)s3)oc2c1 do in these assays?
12-LOX inh: 7%

Results for Fc1ccc(Nc2nc(-c3ccncc3)nc3ccccc23)cc1F ?
12-LOX inh: -6%; ATXN viability: inactive; HepG2 tox: -11%; TGFb SMAD3 inh: 4%; ATXN2 expr inh: -33%
